15 compounds from PubChem BioAssay (NCI) can be followed below.

Among the test systems are HCT-15 colon; HT29 colon; SNB-75 CNS; SNB-19 CNS; PC-3 prostate; SK-MEL-5 melanoma; UACC-62 melanoma; LOX IMVI melanoma; SK-MEL-28 melanoma.
Holding throughout (experiment): NCI-60 one-dose screen, 48 h (100 = growth as untreated, 0 = no growth, -100 = all killed)
Holding throughout (conditions): 10 µM unless noted

About 83,000 compounds went through this panel and 20% of them were active in at least one assay; those are over-represented in the sample as a whole.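 96-well plates, one dose, 48 hours. Percent growth reported; active if below 10.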 A number with no mark means an inactive call. Calls of active or inactive are those of the source.

For the compound `Cc1nc2cc(Nc3nc(Cl)nc(Nc4ccc(F)cc4)n3)ccc2n1Cc1ccccc1`, the growth with HCT-15 colon is 72.1%; with HT29 colon, 94.5%; with SNB-75 CNS, 90%; in the assay with SNB-19 CNS, 92.4%; in the assay with PC-3 prostate, 78.8%; with SK-MEL-5 melanoma, 92.4%. Besides, the growth with UACC-62 melanoma was 82.4%; with LOX IMVI melanoma, 43.3%; with SK-MEL-28 melanoma it was 106%.
On to `CSc1ccc(OC(C)=O)cc1C`, for which the growth in the assay with HCT-15 colon was 95%; with HT29 colon it was 104%; with SNB-75 CNS, 94.3%; with SNB-19 CNS, 109%; in the assay with PC-3 prostate, 96.6%; in the assay on SK-MEL-5 melanoma, 98.8%. For the same compound, the growth with UACC-62 melanoma is 98.1%; with LOX IMVI melanoma, 95.5%.
Regarding `COc1ccc(-n2ncc3c4nc(OC)c(S(=O)(=O)c5ccccc5)cc4ccc32)cc1`, the growth is 77.6% in the assay with HCT-15 colon; 70.3% in the assay with HT29 colon; 6.98% (active) in the assay on SNB-75 CNS; 64.9% in the assay on SNB-19 CNS; 79.4% with PC-3 prostate; 90.4% in the assay with SK-MEL-5 melanoma. For the same compound, the growth with UACC-62 melanoma was 59.9%; in the assay with LOX IMVI melanoma, 86.1%; in the assay on SK-MEL-28 melanoma, 71.6%.
`CCCCCCCCCCCCCCNc1nc(CO)ncc1-c1ccc(C(F)(F)F)cc1`: the growth is 103% in the assay on HCT-15 colon; 104% in the assay with HT29 colon; 74.2% in the assay on SNB-75 CNS; 118% with SNB-19 CNS; 94.6% in the assay on PC-3 prostate; 98.5% with SK-MEL-5 melanoma. The growth was 95.5% in the assay on UACC-62 melanoma, 91.6% with LOX IMVI melanoma and 108% with SK-MEL-28 melanoma.
On to `Cc1ccc(-c2c3c(N)c4c(nc3nc3c2c(C)nn3-c2ccccc2)CCCC4)cc1`, for which the growth in the assay on HCT-15 colon was 99.3%; in the assay on HT29 colon, 95.4%; with SNB-75 CNS, 97.2%; with SNB-19 CNS, 108%; in the assay on PC-3 prostate, 90.9%; with SK-MEL-5 melanoma, 104%. For the same compound, the growth was 106% in the assay on UACC-62 melanoma, 93.9% with LOX IMVI melanoma and 99.8% in the assay on SK-MEL-28 melanoma.
Consider `COc1ccc(-c2c3c(N)c4c(nc3nc3c2c(C)nn3-c2ccccc2)CCCCC4)cc1`, for which the growth was 73.9% in the assay with HCT-15 colon; 41.4% with HT29 colon; 79.8% in the assay on SNB-75 CNS; 93.7% with SNB-19 CNS; 70.4% in the assay with PC-3 prostate; 90.6% in the assay on SK-MEL-5 melanoma. The growth is 98% with UACC-62 melanoma, 90.6% with LOX IMVI melanoma and 98% in the assay on SK-MEL-28 melanoma.
For `FC(F)(F)c1cc(CNc2nc(Cl)ncc2Br)cc(C(F)(F)F)c1`, the growth in the assay with HCT-15 colon is 79.7%; in the assay with HT29 colon, 98.4%; in the assay on SNB-75 CNS, 66.6%; in the assay with SNB-19 CNS, 107%; in the assay with PC-3 prostate it was 80.2%; in the assay on SK-MEL-5 melanoma, 95.4%. The growth is 77.2% in the assay on UACC-62 melanoma, 98.4% with LOX IMVI melanoma and 94% in the assay on SK-MEL-28 melanoma.
Take `Cc1nc2cc(Nc3nc(N4CCCCC4)nc(N4CCOCC4)n3)ccc2n1Cc1ccccc1`: the growth in the assay with HCT-15 colon is 21.3%; in the assay with HT29 colon, -8.67% (active); in the assay on SNB-75 CNS, -12.7% (active); in the assay on SNB-19 CNS, 65.3%; in the assay with PC-3 prostate, 47.1%; with SK-MEL-5 melanoma, 54.9%. Moreover, the results for the growth in the assay with UACC-62 melanoma and with LOX IMVI melanoma were 32.1% and 1.44% (active), respectively.
In the case of `C=C(C)CCCC(C)CC#N` (stereo not drawn), the growth in the assay with HCT-15 colon is 101%; in the assay with HT29 colon, 93.9%; with SNB-75 CNS it was 91.3%; with SNB-19 CNS, 110%; in the assay on PC-3 prostate, 95.7%; with SK-MEL-5 melanoma it was 99.7%. Besides, the growth in the assay with UACC-62 melanoma was 111%; in the assay on LOX IMVI melanoma, 99.2%; in the assay on SK-MEL-28 melanoma, 106%.
Regarding `Cn1c(=O)c(S(=O)(=O)c2ccccc2)cc2ccc3c(cnn3-c3ccc(Cl)cc3)c21`, the growth in the assay on HCT-15 colon is 73%; in the assay with HT29 colon, 79.2%; with SNB-75 CNS, 38.9%; with SNB-19 CNS, 90.1%; in the assay with PC-3 prostate, 79.9%; in the assay on SK-MEL-5 melanoma, 84.6%. Further, the growth in the assay with UACC-62 melanoma is 89.1%; in the assay with LOX IMVI melanoma, 78.9%; in the assay with SK-MEL-28 melanoma, 84.6%.
For `Cc1nc2cc(Nc3nc(Nc4ccc(F)cc4)nc(N4CCN(C)CC4)n3)ccc2n1Cc1ccccc1`, the growth with HCT-15 colon was -34.3% (active); in the assay with HT29 colon, -51.9% (active); with SNB-75 CNS it was -20.4% (active); in the assay on SNB-19 CNS, 44.2%; in the assay with PC-3 prostate, 19.7%; in the assay on SK-MEL-5 melanoma, 80.9%. For the same compound, the growth is -65.4% (active) in the assay on UACC-62 melanoma, -73.6% (active) in the assay with LOX IMVI melanoma and -67.4% (active) in the assay with SK-MEL-28 melanoma.
Consider `CC1(C)N=C(N)N=C(N)N1c1cccc(/C=C/C=C/c2cccc([N+](=O)[O-])c2)c1`, for which the growth with HCT-15 colon is 88.7%; with HT29 colon, 11.5%; in the assay on SNB-75 CNS, 58.3%; with SNB-19 CNS, 51.6%; in the assay on PC-3 prostate, 2.12% (active); with SK-MEL-5 melanoma it was 68.3%. Besides, the values for the growth in the assay on UACC-62 melanoma, in the assay on LOX IMVI melanoma and in the assay on SK-MEL-28 melanoma were 47.3%, 33.7% and 65.6%, respectively.
Turning to `Cn1c2c(cc(S(=O)(=O)c3ccccc3)c1=O)CCc1c-2cnn1-c1cccc(Cl)c1`, the growth with HCT-15 colon is 96.7%; with HT29 colon, 91.3%; with SNB-75 CNS, 76.4%; with SNB-19 CNS, 97%; in the assay on PC-3 prostate, 83.1%; with SK-MEL-5 melanoma it was 83.3%. Besides, the growth in the assay on UACC-62 melanoma was 84.6%; in the assay on LOX IMVI melanoma, 93.4%; in the assay with SK-MEL-28 melanoma, 94.7%.
As to `O=C(Nc1ccc(Cl)c(Cl)c1)OCn1ncc2ccc([N+](=O)[O-])cc21`, the growth was 84.9% in the assay with HCT-15 colon; 103% in the assay on HT29 colon; 67.8% in the assay on SNB-75 CNS; 92.9% with SNB-19 CNS; 70.9% with PC-3 prostate; 95.7% in the assay with SK-MEL-5 melanoma. The growth is 73.6% in the assay on UACC-62 melanoma, 78.8% in the assay on LOX IMVI melanoma and 108% in the assay on SK-MEL-28 melanoma.
As to `CCOC(=O)c1cc2c(n(C)c1=O)-c1cnn(-c3ccc(OC)cc3)c1CC2`, the growth in the assay on HCT-15 colon is 89%; in the assay on HT29 colon, 95.6%; in the assay on SNB-75 CNS it was 90.5%; with SNB-19 CNS it was 96.6%; in the assay with PC-3 prostate, 98.5%; with SK-MEL-5 melanoma, 98%. The growth was 91.1% with UACC-62 melanoma, 93.9% in the assay with LOX IMVI melanoma and 96.6% in the assay on SK-MEL-28 melanoma.
